Compounds with a hit are over-represented: about 3% of the library has one in this group of screens.
PMP22 txn prim = PMP22 gene transcription modulation. S16 Pmp22-F2sN Schwann cells, FLuc/NLuc coincidence luminescence, 24 h. Potency, µM (titrated, usually from 57.5 µM), usual class: inhibitors. 43,000 compounds, 2% hits. AID 1508649; active means clear falling dose curves in both reporters; inconclusive means both reporters move, but less clearly or upward; inactive means either reporter flat; the % is the NLuc reporter signal
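Transcriptional readout in edited S16(c9) cells: two luciferases reported from the Pmp22 locus, measured in turn after 24 h compound incubation.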
GALC G270D act = galactocerebrosidase G270D activity enhancement, cell-based; P54803; 145M-Twi-hGALC-G270D cells, HMU-beta-Gal fluorescence, 48 h; Potency, µM (doses to about 57.5 µM), most hits filed as activators; 45,000 compounds, 0.1% hits; AID 1159614; further: nearly all actives have a fitted effect of over 65% in size
Target sequence (P54803 whole entry G286D): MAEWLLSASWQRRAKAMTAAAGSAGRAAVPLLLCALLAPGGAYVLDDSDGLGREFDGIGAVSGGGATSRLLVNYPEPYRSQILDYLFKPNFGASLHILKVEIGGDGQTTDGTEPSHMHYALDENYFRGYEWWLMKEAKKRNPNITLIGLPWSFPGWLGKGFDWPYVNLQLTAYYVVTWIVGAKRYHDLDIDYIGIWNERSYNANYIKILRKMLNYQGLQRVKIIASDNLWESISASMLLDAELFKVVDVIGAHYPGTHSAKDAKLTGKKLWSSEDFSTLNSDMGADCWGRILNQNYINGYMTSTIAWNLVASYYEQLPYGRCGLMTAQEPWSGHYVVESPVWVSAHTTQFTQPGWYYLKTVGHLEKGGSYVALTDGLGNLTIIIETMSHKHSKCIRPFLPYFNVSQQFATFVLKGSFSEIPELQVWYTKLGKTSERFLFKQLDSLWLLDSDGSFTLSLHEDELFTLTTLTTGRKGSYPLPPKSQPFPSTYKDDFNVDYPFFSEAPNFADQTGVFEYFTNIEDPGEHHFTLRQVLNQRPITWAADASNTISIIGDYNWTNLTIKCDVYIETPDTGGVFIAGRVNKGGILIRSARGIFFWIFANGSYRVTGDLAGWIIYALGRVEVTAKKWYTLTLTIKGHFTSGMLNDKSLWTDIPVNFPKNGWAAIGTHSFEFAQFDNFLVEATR
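qHTS, 1536-well; 145M-Twi-hGALC-G270D cells (WT line also made) in DMEM/F12 + 10% FBS; compound incubation on live cells; HMU-β-gal 0.1 mM final, pH 5.2, NaTC; carbonate stop; fluorescence increase = enhanced residual activity.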
p53null 39C tox = p53 null cell cytotoxicity, nonpermissive temperature; AID 904; Potency, µM (doses to about 46.1 µM), hits mostly cytotoxic; 55,000 compounds, 0.97% hits; H1299 p53-null (neo) cells, 39C, ATPlite viability, 24 h; further: nearly all actives have a fitted effect of over 50% in size
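H1299 lung cancer cells, p53-null (H1299-neo) or expressing p53 A138V (H1299-p53A138V), were plated overnight at 37C, then exposed to compounds at up to 46 uM for 24 hr at 39C. Viability was read by ATP-based luminescence.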
p53null 32C kill = p53 null cell cytotoxicity, permissive temperature | Potency, µM (highest dose often 46.1 µM), usual class: cytotoxic | H1299-neo p53 null cells, ATP luminescence, 24 h, 32C | 55,000 compounds, 0.62% hits; further: nearly all actives have a fitted effect of over 55% in size
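Overnight 37C seeding (600 cells/well) of H1299-neo preceded a 24 hr, 32C exposure to compounds up to 46 uM. ATP levels, read by luminescence after 20 min at RT, indicated surviving cells.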
S16 viability = S16 Schwann cell cytotoxicity; S16 Pmp22-F2sN Schwann cells (luciferase reporters placed in the Pmp22 gene) viability, CellTiter-Glo, 24 h; Potency, µM (titrated, usually from 57.5 µM), usual class: cytotoxic; 43,000 compounds, 0.48% hits; AID 1508642; further: nearly all actives have a fitted effect of over 65% in size
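Seed 500-1,000 S16 Pmp22-F2sN cells per well in phenol-red-free DMEM with 10% heat-inactivated FBS; pin-add 23 nL compound; incubate 24 h at 37C; add CellTiter-Glo, wait 15 min protected from light; read luminescence.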
pS6 MEF inh = inhibitors of mTORC1 signaling in Tsc2-/- p53-/- MEF cells; 44,000 compounds, 0.78% hits; Tsc2-/- p53-/- MEF, phospho-rpS6 immunofluorescence/PI, 24 h; Potency, µM (series often up to 38.3 µM), usual class: inhibitors; further: nearly all actives have a fitted effect of over 50% in size
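Plate MEFs (Tsc2-/-, p53-/-, empty vector) in DMEM/10% FBS; after 24 h add compound, incubate 24 h at 37 degree Celsius; fix in PFA/TX-100, block, stain phospho-rpS6 and 10 uM PI; scan at 488 nm; report % positive cells.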
Large screens that a line does not name were inactive. Unless noted, the call rests on the fitted dose curve; in most records, active means well fitted curve in the direction sought with a large enough effect; inconclusive means small, poorly fitted or top-dose-only effect, or another doubt; inactive means no such curve, though single readings can be large; an effect the other way counts as inactive or inconclusive.

CCCCNC(=O)C1CCC(Cn2c(=O)c3sccc3n(CC(=O)Nc3ccccc3)c2=O)CC1 (stereo not drawn)	PMP22 txn prim inconclusive
CCCCN(C)CC(O)Cn1cc(/C=C/C(=O)c2ccc(C)cc2)c2ccccc21 (stereo not drawn)	PMP22 txn prim inconclusive, p53null 39C tox 22.4µM, p53null 32C kill 15.8µM, S16 viability inconclusive, pS6 MEF inh inconclusive
COc1cc(-c2n[nH]c(=O)o2)cc(OC)c1OC	none (no result: PMP22 txn prim, GALC G270D act, S16 viability, pS6 MEF inh)
COc1ccc(CCN2CCC(CNC(=O)c3cnn(-c4cccc(Cl)c4)c3C3CCN(C(=O)OC(C)(C)C)CC3)CC2)cc1	PMP22 txn prim inconclusive, p53null 39C tox 20µM, S16 viability inconclusive, pS6 MEF inh inconclusive
CCOc1ccc(/C=C/C(=O)Nc2ccc3nc(N(CC)CC)cc(C)c3c2)cc1OC	PMP22 txn prim inconclusive, S16 viability inconclusive, pS6 MEF inh 13µM
Cc1cc2c(cc3c(SCC(=O)Nc4ccc(Cl)cc4F)nncn32)o1	none
COCCNC(=O)c1c(-c2ccccc2)c(-c2ccccc2)nn(C)c1=O	none
CCCCN(C)CCCNC(=O)Cn1ncc2c3ccccc3n(Cc3cc(C)ccc3C)c2c1=O	PMP22 txn prim inconclusive, p53null 39C tox 10µM, S16 viability inconclusive
COC(=O)c1c(SCC(=O)Nc2cc(F)ccc2F)[nH]c2ccc(C)cc2c1=O	p53null 39C tox inconclusive, p53null 32C kill inconclusive, S16 viability inconclusive
Cc1ccc(N2CCn3c2nc2c3c(=O)n(CCCc3ccccc3)c(=O)n2C)cc1	none
CC(C)c1ccc(Nc2c(-c3ccccn3)nc3ccccn23)cc1	PMP22 txn prim 14µM, p53null 39C tox inconclusive, S16 viability 8.9µM
CC(=O)N1CCCc2cc(S(=O)(=O)N3CCCC(C(=O)N4CCN(c5ccccc5F)CC4)C3)ccc21 (stereo not drawn)	PMP22 txn prim inconclusive, S16 viability 10µM
CCN(CC)CCOC(=O)c1ccc(NC(=O)CSc2cc(=O)n(CC)c3ccccc23)cc1	PMP22 txn prim inconclusive, p53null 39C tox 2.5µM, S16 viability inconclusive
Cc1ccc2sc(N(CCCN(C)C)C(=O)c3ccco3)nc2c1C	PMP22 txn prim inconclusive, p53null 39C tox inconclusive, S16 viability inconclusive, pS6 MEF inh 12µM
COc1ccc(CNC(=O)CCc2c(C)nn(-c3ccc(N4CCOCC4)nn3)c2C)c(OC)c1	S16 viability inconclusive
Cc1cc(N2CCCCC2)nc2ccc(NC(=O)/C=C/c3ccccc3OC(C)C)cc12	pS6 MEF inh 16.5µM
Cc1cc(C)c(C(N)=O)c(Nc2cccc(Cl)c2)n1	none (no result: PMP22 txn prim, GALC G270D act, S16 viability, pS6 MEF inh)
O=C(Cn1ncc2c3ccccc3n(Cc3ccccc3)c2c1=O)NCc1cccs1	none
N#Cc1nc(-c2ccc(COc3ccccc3)o2)oc1NCc1ccccc1	p53null 39C tox inconclusive
CC(=O)Nc1ccc(NS(=O)(=O)c2cc(Br)cc3c2N(C(=O)C2CC2)CC3)cc1	none
COc1ccc(CNC(=O)C(=O)NCC(c2cccnc2)N2CCN(c3ccccc3F)CC2)cc1 (stereo not drawn)	PMP22 txn prim inconclusive
Cc1cc(C)cc(NC(=O)Nc2ccc3nc(N4CCN(C)CC4)cc(C)c3c2)c1	PMP22 txn prim inconclusive, GALC G270D act 17.8µM, S16 viability inconclusive
Fc1ccccc1Cc1cn2cc(-c3ccc(Cl)cc3)nc2s1	p53null 39C tox inconclusive, p53null 32C kill inconclusive
CCOc1ccc(NC(=O)CN(C)S(=O)(=O)c2ccc3[nH]c4c(c3c2)CCCC4)cc1	PMP22 txn prim 17µM, S16 viability inconclusive
CCCCN1C(=O)C(O)(c2c(C)[nH]c3ccccc23)c2cc(Br)ccc21 (stereo not drawn)	PMP22 txn prim inconclusive, p53null 39C tox inconclusive, pS6 MEF inh inconclusive
CC(=O)N1CCCc2cc(S(=O)(=O)N3CCCC(C(=O)Nc4ccc(C)c(F)c4)C3)ccc21 (stereo not drawn)	none
CCC(C(=O)NCCc1ccc(Cl)cc1)n1ccc2cc(S(=O)(=O)N3CCCCC3)ccc21 (stereo not drawn)	PMP22 txn prim inconclusive, S16 viability inconclusive, pS6 MEF inh inconclusive
C#CCN1C(=O)C(O)(CC(=O)c2ccc(OC)c(OC)c2)c2cc(Br)ccc21 (stereo not drawn)	PMP22 txn prim inconclusive, p53null 39C tox inconclusive, S16 viability inconclusive, pS6 MEF inh 5.2µM
C=C(C)CSc1nc(-c2ccccc2)cc(-c2ccc(OC)cc2)c1C#N	none
Cc1ccc(Cl)cc1N1CCN(C(=O)c2ccc(CS(=O)(=O)c3ccc(Br)cc3)o2)CC1	PMP22 txn prim inconclusive, S16 viability inconclusive
CCN1CCN(c2cc(C)c3cc(NC(=O)/C=C/c4cccc(OC)c4OC)ccc3n2)CC1	p53null 39C tox inconclusive, S16 viability inconclusive, pS6 MEF inh inconclusive
Cc1cccc(Nc2nc(N3CCCCC3)nc(N3CCCCC3)n2)c1	none (no result: PMP22 txn prim, GALC G270D act, S16 viability, pS6 MEF inh)
CCCCN(C)CC(O)Cn1cc(/C=C/C(=O)c2ccc(OC)c(OC)c2)c2ccccc21 (stereo not drawn)	PMP22 txn prim inconclusive, GALC G270D act 31.6µM, p53null 39C tox 12.6µM, p53null 32C kill inconclusive, pS6 MEF inh inconclusive
O=C(OCC#CCSc1nc2ccccc2o1)c1cc2ccccc2o1	none (no result: PMP22 txn prim, GALC G270D act, S16 viability, pS6 MEF inh)
COc1cc(C2NC(=O)c3c(sc4c3CCN(C)C4)N2)cc(Br)c1OC(=O)c1ccc(C)cc1 (stereo not drawn)	PMP22 txn prim inconclusive, GALC G270D act 22µM
Cc1ccc(S(=O)(=O)Cc2ccc(C(=O)N3CCN(c4cccc(Cl)c4)CC3)o2)cc1	PMP22 txn prim 15µM, p53null 39C tox inconclusive, pS6 MEF inh inconclusive
O=C(Nc1c(Cl)cccc1Cl)c1cc(-c2cccc(O)c2)on1	p53null 39C tox 13µM (no result: PMP22 txn prim, GALC G270D act, S16 viability)
CC(Nc1oc(-c2ccc(COc3ccccc3)o2)nc1C#N)c1ccccc1 (stereo not drawn)	PMP22 txn prim inconclusive, p53null 39C tox inconclusive, pS6 MEF inh 15µM
CC(C)CCNC(=O)c1cccc(Nc2nc3ccccc3n3nnnc23)c1	PMP22 txn prim 9.5µM, p53null 39C tox inconclusive, S16 viability 20µM, pS6 MEF inh inconclusive
CCOC(=O)c1c(C)[nH]c(C)c1S(=O)(=O)N1CCN(c2cccc(C(F)(F)F)c2)CC1	PMP22 txn prim inconclusive, GALC G270D act 1.1µM, S16 viability inconclusive
CCCCN(CC)CCCNC(=O)c1cn(CC(C)C)c(=O)c2c1c1ccccc1n2C	PMP22 txn prim inconclusive, pS6 MEF inh inconclusive
COC(=O)CN(c1ccccc1)S(=O)(=O)c1ccc(F)cc1	none (no result: PMP22 txn prim, GALC G270D act, S16 viability, pS6 MEF inh)
Oc1ccccc1-c1nc(/C=C/c2ccccc2Cl)no1	PMP22 txn prim inconclusive, p53null 39C tox 10µM, p53null 32C kill 10µM
COc1ccc(NS(=O)(=O)c2cc(Br)cc3c2N(C(=O)C2CC2)CC3)cc1OC	PMP22 txn prim 14µM, pS6 MEF inh inconclusive
Cc1ccccc1Cn1c(CN2CCC(C(=O)NCCN(C)C)CC2)cc2ccccc21	PMP22 txn prim inconclusive, S16 viability inconclusive, pS6 MEF inh 7.4µM
CC(C)c1ccc(C2=CC(c3cccc(Cl)c3)n3c(nc4ccccc43)N2)cc1 (stereo not drawn)	PMP22 txn prim inconclusive, p53null 39C tox inconclusive, p53null 32C kill 22µM
CCc1ccc(C2=CC(c3cccc(C)c3)n3c(nc4ccccc43)N2)cc1 (stereo not drawn)	PMP22 txn prim inconclusive, p53null 39C tox 10µM, p53null 32C kill 10µM, S16 viability inconclusive
Cc1ccc(-n2ccnc(NCc3cccs3)c2=O)cc1C	PMP22 txn prim inconclusive
COc1ccccc1CNC(=O)c1ccc(N2Cc3cccc(OC)c3Oc3ncccc32)s1	PMP22 txn prim inconclusive
